What all share (test): DAPPL (digital affinity profiling via proximity ligation, sequencing); 10 mM Tris-HCl pH 7.5, 50 mM NaCl, 1 mM DTT, 4% glycerol, room temperature, 30 min; GST-TFs on glutathione beads, 16-mer random dsDNA library, 0.1% formaldehyde crosslink after washing; high values mean tight binding
What all share (conditions): protein: recombinant; tags: N-terminal GST; dsDNA, one strand shown

The target in one test is T1, FLI1 (Homo sapiens, UniProt Q01543 1-452).
T1 sequence: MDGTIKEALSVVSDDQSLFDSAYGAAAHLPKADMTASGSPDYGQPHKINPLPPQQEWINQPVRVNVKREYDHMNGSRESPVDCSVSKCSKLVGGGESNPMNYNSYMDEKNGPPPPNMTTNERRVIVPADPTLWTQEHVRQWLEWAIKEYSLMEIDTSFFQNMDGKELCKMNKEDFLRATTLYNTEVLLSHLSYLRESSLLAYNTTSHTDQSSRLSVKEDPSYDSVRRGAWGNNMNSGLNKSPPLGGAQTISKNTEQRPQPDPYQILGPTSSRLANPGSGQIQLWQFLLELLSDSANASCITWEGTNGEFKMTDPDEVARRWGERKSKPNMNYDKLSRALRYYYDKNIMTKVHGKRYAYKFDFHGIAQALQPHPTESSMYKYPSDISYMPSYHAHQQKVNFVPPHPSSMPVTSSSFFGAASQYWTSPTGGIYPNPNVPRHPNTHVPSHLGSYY
A digest of the protocol:
(§1)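 After expression in yeast as GST fusions, human transcription factors were bound to glutathione beads, DNA-barcoded and mixed with a tag-only sample. The pools were incubated with 200 nmole of a 16-mer random double-stranded DNA library in Tris/NaCl/DTT/glycerol buffer (30 min, room temperature), washed and crosslinked with 0.1% formaldehyde. Proximity ligation with BsaI/T4 ligase ran for 1 h at 37 °C, before PCR amplification and sequencing on an Illumina NextSeq500. Binding signal is a hexamer's read frequency for a factor divided by its frequency for the tag-only sample.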

The next test concerns the target T2, ELK1 (Homo sapiens, UniProt P19419 1-428).
T2 sequence: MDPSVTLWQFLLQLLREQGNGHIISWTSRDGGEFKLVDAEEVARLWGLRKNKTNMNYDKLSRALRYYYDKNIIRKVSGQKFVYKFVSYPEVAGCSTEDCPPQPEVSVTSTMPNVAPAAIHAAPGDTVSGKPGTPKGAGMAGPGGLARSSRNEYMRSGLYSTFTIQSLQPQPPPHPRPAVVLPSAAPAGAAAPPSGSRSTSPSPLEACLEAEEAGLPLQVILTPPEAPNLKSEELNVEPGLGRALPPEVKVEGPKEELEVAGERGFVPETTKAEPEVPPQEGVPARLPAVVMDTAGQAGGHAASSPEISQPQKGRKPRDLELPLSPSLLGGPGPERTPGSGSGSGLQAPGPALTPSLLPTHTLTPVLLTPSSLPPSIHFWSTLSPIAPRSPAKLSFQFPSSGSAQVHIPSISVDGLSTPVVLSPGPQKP
The gist of the method: as §1

The next test concerns the target T3, GABPA (Homo sapiens, UniProt Q06546 1-454).
T3 sequence: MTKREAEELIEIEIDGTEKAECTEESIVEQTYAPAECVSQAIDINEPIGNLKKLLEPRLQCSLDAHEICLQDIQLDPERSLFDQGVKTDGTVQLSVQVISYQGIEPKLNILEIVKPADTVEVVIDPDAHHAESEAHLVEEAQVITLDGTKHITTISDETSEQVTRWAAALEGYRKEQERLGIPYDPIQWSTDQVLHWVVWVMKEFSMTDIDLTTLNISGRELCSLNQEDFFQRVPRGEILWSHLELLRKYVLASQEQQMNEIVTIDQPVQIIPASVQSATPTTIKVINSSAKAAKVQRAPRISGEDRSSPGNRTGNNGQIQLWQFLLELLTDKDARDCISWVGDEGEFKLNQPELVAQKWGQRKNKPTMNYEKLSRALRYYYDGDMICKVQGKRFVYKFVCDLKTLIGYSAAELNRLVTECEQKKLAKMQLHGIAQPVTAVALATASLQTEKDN
A digest of the protocol:
as §1

Another test deals with T4, ERG (Homo sapiens, UniProt P11308 1-479).
T4 sequence: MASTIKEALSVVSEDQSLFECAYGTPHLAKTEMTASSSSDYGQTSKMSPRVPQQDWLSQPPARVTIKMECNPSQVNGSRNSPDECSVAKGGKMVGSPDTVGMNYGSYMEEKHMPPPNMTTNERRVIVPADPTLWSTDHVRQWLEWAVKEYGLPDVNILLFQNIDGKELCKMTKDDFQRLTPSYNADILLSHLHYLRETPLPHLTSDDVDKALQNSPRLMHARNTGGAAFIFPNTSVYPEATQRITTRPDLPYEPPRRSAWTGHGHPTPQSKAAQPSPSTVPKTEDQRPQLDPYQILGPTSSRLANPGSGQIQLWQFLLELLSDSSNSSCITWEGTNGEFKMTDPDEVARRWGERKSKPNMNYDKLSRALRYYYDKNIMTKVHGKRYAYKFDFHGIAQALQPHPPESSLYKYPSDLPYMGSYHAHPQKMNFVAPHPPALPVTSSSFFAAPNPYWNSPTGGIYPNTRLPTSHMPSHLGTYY
A digest of the protocol: as §1

Another test concerns the target ELF1 (Homo sapiens, UniProt P32519 1-619). The gist of the method:
as §1

The next test addresses T5, EHF (Homo sapiens, UniProt Q9NZC4 1-300).
T5 sequence: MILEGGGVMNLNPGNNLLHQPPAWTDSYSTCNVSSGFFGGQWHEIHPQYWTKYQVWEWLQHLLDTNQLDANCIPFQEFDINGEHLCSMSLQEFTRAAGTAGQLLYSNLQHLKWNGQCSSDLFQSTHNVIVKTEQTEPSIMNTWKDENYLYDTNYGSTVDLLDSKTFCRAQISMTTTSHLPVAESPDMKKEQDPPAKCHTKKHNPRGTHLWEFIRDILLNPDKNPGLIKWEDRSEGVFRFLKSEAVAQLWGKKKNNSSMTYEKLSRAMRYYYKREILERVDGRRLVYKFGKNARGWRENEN
A digest of the protocol:
as §1

The target of a further test is SPIB (Homo sapiens, UniProt Q01892 1-262). The gist of the method:
as §1

Another test addresses T6, ELK3 (Homo sapiens, UniProt P41970 1-407).
T6 sequence: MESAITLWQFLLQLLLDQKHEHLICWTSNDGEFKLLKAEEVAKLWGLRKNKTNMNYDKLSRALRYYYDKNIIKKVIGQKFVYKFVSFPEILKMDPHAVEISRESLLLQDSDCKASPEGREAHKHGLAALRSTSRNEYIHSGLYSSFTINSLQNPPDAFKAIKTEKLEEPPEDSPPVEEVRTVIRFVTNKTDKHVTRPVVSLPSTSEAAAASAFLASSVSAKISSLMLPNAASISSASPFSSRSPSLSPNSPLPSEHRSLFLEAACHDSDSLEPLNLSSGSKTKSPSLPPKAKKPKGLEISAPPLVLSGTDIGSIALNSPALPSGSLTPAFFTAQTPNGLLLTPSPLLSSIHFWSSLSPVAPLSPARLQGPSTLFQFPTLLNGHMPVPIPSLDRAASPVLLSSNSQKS
A digest of the protocol: as §1

The target in a further test is T7, FEV (Homo sapiens, UniProt Q99581 1-238).
T7 sequence: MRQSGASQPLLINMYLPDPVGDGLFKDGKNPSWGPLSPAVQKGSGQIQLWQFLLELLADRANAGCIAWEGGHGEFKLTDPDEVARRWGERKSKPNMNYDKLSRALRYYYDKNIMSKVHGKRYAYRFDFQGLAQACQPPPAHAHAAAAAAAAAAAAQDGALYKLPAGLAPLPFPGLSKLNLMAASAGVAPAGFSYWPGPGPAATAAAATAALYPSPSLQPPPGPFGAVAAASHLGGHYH
A digest of the protocol:
as §1

Another test addresses ETV5 (Homo sapiens, UniProt P41161 1-510). A digest of the protocol: as §1
Another test has as its target T8, SPIC (Homo sapiens, UniProt Q8N5J4 1-248).
T8 sequence: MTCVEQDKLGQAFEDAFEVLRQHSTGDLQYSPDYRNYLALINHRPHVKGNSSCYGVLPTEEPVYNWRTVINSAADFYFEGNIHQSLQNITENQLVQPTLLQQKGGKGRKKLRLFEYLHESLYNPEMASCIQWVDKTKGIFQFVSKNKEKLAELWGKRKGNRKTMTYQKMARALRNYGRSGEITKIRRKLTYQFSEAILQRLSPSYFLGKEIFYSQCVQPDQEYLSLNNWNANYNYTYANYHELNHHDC
A digest of the protocol: as §1

In the next test the target is ELF4 (Homo sapiens, UniProt Q99607 1-663). The gist of the method:
as §1

The target of the next test is ETV1 (Homo sapiens, UniProt P50549 1-477). A digest of the protocol:
as §1

For the next test, the target named is T9, ERF (Homo sapiens, UniProt P50548 1-548).
T9 sequence: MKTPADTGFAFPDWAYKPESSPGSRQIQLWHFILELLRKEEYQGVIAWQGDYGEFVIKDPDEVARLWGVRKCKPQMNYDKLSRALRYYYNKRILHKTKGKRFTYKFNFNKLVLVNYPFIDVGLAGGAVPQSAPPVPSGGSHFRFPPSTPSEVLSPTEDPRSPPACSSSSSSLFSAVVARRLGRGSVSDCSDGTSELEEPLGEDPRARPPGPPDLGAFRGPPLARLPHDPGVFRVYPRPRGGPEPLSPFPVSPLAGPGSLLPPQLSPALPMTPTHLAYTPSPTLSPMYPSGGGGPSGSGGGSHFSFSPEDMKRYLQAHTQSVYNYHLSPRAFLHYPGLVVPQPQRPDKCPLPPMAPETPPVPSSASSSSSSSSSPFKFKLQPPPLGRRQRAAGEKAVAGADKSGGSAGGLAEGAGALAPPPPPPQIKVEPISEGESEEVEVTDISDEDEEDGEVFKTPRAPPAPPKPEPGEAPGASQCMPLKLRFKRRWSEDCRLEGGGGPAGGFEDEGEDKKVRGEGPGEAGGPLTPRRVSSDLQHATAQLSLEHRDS
The gist of the method:
as §1

The target in a further test is T10, ETV3L (Homo sapiens, UniProt Q6ZN32 1-361).
T10 sequence: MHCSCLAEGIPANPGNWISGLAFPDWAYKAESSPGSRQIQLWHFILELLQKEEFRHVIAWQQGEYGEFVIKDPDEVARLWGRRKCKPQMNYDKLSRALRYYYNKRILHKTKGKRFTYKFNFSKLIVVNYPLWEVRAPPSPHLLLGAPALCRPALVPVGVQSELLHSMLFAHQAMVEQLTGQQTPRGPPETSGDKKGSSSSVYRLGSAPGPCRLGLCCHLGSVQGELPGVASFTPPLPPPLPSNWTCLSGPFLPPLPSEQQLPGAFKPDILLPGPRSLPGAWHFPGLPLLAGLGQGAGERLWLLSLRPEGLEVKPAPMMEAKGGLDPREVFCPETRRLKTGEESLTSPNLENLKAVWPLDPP
The gist of the method:
as §1

Another test addresses T11, ETS2 (Homo sapiens, UniProt P15036 1-469).
T11 sequence: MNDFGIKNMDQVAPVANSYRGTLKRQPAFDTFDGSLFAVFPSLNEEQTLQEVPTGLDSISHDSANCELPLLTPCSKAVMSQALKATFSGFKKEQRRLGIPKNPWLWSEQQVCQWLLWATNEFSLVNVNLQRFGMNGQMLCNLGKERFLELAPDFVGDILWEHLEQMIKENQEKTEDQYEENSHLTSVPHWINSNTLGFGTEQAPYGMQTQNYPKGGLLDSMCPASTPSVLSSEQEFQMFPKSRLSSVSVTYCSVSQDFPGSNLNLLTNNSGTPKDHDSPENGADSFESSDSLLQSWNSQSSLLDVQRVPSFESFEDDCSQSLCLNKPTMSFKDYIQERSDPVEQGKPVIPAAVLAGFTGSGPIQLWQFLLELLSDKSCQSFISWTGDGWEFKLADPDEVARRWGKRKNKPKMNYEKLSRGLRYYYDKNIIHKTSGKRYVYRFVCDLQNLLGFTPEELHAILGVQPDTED
The gist of the method:
as §1

A further test has as its target T12, ETV3 (Homo sapiens, UniProt P41162-2 1-143).
T12 sequence: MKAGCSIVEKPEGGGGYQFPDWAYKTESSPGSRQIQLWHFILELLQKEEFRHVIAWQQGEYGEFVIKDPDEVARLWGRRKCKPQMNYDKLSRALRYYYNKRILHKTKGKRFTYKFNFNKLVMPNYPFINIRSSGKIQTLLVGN
A digest of the protocol: as §1

SPIB, sequence (Q01892 whole entry): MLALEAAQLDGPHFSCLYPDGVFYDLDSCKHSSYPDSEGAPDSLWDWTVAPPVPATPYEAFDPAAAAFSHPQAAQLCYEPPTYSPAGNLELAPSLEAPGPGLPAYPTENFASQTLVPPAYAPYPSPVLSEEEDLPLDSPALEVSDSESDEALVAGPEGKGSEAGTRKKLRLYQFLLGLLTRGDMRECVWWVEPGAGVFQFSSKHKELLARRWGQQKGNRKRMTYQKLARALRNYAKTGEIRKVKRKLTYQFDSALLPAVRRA
ELF4, sequence (Q99607 whole entry): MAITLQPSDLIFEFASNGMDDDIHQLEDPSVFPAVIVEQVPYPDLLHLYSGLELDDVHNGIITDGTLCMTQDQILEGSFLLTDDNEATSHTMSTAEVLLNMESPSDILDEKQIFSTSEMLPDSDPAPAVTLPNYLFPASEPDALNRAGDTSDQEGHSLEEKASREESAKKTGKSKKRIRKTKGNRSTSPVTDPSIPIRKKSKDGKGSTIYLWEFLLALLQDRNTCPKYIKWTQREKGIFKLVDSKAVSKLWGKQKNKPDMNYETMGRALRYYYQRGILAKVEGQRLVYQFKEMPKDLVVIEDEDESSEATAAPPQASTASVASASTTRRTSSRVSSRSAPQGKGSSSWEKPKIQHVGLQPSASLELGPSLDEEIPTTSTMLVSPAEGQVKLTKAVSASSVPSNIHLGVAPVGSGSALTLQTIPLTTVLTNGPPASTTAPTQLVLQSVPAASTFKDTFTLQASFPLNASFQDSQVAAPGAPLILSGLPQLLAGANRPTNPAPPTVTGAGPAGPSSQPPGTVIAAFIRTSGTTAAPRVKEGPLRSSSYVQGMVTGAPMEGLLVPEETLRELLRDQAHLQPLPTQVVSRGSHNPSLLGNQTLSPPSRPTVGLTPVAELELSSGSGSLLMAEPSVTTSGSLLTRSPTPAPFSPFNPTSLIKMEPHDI
ETV1, sequence (P50549 whole entry): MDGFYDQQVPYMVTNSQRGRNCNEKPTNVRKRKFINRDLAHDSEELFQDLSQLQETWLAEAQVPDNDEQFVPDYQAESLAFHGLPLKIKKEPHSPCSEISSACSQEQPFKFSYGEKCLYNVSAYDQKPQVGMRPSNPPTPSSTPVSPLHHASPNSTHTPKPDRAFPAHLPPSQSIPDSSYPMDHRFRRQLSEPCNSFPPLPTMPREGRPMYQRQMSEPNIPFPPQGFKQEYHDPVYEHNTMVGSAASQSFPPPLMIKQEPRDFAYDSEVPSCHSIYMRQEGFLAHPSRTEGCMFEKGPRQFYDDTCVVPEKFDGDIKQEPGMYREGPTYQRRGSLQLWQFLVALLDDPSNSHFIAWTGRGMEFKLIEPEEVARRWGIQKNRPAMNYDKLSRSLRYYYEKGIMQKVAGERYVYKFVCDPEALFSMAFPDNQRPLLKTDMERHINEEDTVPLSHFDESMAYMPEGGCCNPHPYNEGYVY
ELF1, sequence (P32519 whole entry): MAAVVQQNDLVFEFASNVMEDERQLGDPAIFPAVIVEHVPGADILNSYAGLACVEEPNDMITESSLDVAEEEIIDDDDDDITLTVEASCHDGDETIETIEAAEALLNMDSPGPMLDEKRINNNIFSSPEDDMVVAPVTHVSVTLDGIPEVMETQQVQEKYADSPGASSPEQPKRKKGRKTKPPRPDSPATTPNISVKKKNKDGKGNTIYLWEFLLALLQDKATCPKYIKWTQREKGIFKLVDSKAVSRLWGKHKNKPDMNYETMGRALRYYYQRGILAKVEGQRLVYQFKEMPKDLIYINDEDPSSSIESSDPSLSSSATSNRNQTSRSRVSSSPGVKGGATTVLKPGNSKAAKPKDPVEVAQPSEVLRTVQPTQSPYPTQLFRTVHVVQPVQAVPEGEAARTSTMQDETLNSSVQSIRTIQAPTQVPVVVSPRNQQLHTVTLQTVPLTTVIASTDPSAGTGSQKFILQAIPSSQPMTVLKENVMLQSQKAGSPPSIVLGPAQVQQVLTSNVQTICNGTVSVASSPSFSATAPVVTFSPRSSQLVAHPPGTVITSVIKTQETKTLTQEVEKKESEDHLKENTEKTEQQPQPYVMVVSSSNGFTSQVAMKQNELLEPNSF
ETV5, sequence (P41161 whole entry): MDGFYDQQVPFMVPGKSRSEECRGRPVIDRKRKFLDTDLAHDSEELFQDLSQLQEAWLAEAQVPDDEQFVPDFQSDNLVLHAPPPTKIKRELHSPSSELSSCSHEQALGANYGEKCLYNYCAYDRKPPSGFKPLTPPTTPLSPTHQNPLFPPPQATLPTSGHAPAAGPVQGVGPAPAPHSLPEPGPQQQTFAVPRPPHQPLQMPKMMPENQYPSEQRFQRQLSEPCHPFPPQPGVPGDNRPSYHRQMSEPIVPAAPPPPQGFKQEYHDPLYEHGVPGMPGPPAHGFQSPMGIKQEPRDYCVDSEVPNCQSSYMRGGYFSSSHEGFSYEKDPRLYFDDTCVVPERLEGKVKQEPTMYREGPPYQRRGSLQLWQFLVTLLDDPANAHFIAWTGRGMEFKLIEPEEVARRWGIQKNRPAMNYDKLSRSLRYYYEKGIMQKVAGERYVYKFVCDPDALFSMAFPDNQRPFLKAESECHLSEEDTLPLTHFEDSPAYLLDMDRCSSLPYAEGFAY

For the sequence CGGCCT, the binding signal with FLI1 was 1.22 fold enrichment (6-mer frequency, TF over GST control); in the test with ELK1, 1.15 fold enrichment (6-mer frequency, TF over GST control); in the test with GABPA, 1.16 fold enrichment (6-mer frequency, TF over GST control); with ERG, 1.17 fold enrichment (6-mer frequency, TF over GST control); with ELF1, 1.1 fold enrichment (6-mer frequency, TF over GST control); with EHF it was 1.08 fold enrichment (6-mer frequency, TF over GST control). The binding signal is 1.02 fold enrichment (6-mer frequency, TF over GST control) in the test with SPIB; 1.13 fold enrichment (6-mer frequency, TF over GST control) in the test with ELK3; 1.17 fold enrichment (6-mer frequency, TF over GST control) in the test with FEV; 1.14 fold enrichment (6-mer frequency, TF over GST control) with ETV5; 1.14 fold enrichment (6-mer frequency, TF over GST control) in the test with SPIC; 1.12 fold enrichment (6-mer frequency, TF over GST control) in the test with ELF4. In addition, the binding signal in the test with ETV1 is 1.05 fold enrichment (6-mer frequency, TF over GST control); in the test with ERF, 1.06 fold enrichment (6-mer frequency, TF over GST control); with ETV3L, 1.07 fold enrichment (6-mer frequency, TF over GST control); in the test with ETS2 it was 1.06 fold enrichment (6-mer frequency, TF over GST control); with ETV3, 1.18 fold enrichment (6-mer frequency, TF over GST control).

Values taken from article PMC7862700, “An all-to-all approach to the identification of sequence-specific readers for epigenetic DNA modifications on cytosine”.
